# Source: PubChem BioAssay AID504634 (The Scripps Research Institute Molecular Screening Center, 2011)
# The campaign covered roughly 340,000 compounds. About 280 (0.082%) were called active. Cut-off read from the data, not from the text of the source: active = inhibition mostly above about 23% (no sharp cut-off); inactive = mostly below about 18%. For the sample, actives were picked, then their nearest neighbours and some compounds at random.
# Target: 5-hydroxytryptamine receptor 5A (Homo sapiens) (UniProt P47898)
# Sequence (P47898 whole entry, looked up): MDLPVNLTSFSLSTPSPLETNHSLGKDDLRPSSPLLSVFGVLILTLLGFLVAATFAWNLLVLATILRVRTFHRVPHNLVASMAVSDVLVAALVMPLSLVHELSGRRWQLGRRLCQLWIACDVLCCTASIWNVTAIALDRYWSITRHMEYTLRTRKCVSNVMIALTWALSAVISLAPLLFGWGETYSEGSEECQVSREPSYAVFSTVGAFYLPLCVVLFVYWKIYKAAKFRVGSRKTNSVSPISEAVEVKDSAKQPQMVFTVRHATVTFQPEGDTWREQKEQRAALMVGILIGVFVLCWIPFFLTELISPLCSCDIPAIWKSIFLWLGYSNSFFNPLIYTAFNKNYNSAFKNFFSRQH
# Assay: inverse agonism at human 5-HT5A receptor – cell-based, luminescence, full-deck HTS, counter-screen for OPRM1-OPRD1 heterodimer inverse agonist project, primary screen (AID 504634);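 note: 0% = cells with DMSO and 100% = no-cell wells with DMSO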
# Conditions: HTR5A cell line, at 9.3 µM, active compounds read high
row,SMILES,inhibition
1,O=S(=O)(Nc1ccc(-c2ccc(N3CCOCC3)nn2)cc1)c1cc(Cl)ccc1Cl,-25.2% (inactive)
2,COc1ccc(/C=C/C(=O)c2cc(Br)ccc(=O)c2O)cc1,-37% (inactive)
3,N#Cc1ccc(C2=CC(=O)C[C@H](c3ccc(Cl)cc3)C2)cc1,-10.1% (inactive)
4,CCc1ccc(OCC(=O)N(Cc2ccccc2)C2CCS(=O)(=O)C2)cc1 (stereo not given),9.5% (inactive)
5,COc1ccc(OCc2nnc3n2N=C(c2ccccc2)C(CC(=O)O)S3)cc1 (stereo not given),-14.6% (inactive)
6,CC(=O)N(O)CCCCCNC(=O)CCC(=O)N(O)CCCCCNC(=O)CCC(=O)N(O)CCCCCNC(=O)CCC(=O)O,2.24% (inactive)
7,COc1ccc(S(=O)(=O)N2CCOC2CNC(=O)C(=O)NCc2ccc(F)cc2)cc1 (stereo not given),7.37% (inactive)
8,CSCCC(NC(=O)COc1ccccc1)C(=O)OCc1ccc(Cl)cc1 (stereo not given),-5.68% (inactive)
9,Cc1cc(NC(=O)CSC2=NS(=O)(=O)c3cc(Cl)ccc3N2)no1,6.86% (inactive)
10,CSCCC(NC(=O)COc1ccccc1)C(=O)OCCOc1ccc(Br)cc1 (stereo not given),-4.54% (inactive)
11,O=C(/C=C/c1ccc(Cl)c([N+](=O)[O-])c1)c1ccc(O)cc1,25.2% (active)
12,COc1cc(C(=O)NNC(=O)CN2C(=O)NC3(CCCC3)C2=O)cc(OC)c1OC,5.64% (inactive)
13,Cc1cccc(NC(=O)N2CCCCCC2)c1C,-15.6% (inactive)
14,O=C(COc1ccccc1F)NNC(=O)c1ccc(N2CCCCC2)c([N+](=O)[O-])c1,7.26% (inactive)
15,CN(C)c1ccc(/C=C/C(=O)c2ccc(C(C)(C)C)cc2)cc1[N+](=O)[O-],-5.83% (inactive)
16,CCc1nc2ccccc2n(CCOCCOCCn2c(=O)c(CC)nc3ccccc32)c1=O,-0.84% (inactive)
17,CCOc1ccc(C(=O)NC(=S)Nc2ccc(N3CCOCC3)c(Cl)c2)cc1[N+](=O)[O-],30.9% (inactive)
18,CCCCNC(=O)C1CCC(=O)N1CCc1ccccc1 (stereo not given),4.38% (inactive)
19,Cc1noc(C)c1NC(=O)Nc1ccc2c(c1)C(=O)N([C@H](C)CO)C[C@H](C)[C@@H](CN(C)C(=O)Nc1ccccc1)O2,-10% (inactive)
20,CC(OC(=O)c1ccccc1NCCO)C(=O)Nc1ccnn1C(C)C (stereo not given),-11.8% (inactive)
21,COc1ccc(/C=N/OCc2ccccc2C#N)c(OC)c1,-3.2% (inactive)
22,C=CCNC(=O)C1CC=CCC1C(=O)O (stereo not given),19.4% (inactive)
23,CCCCCCCC1(C)NC(=O)N(CC(=O)Nc2cc(C)on2)C1=O (stereo not given),-14.9% (inactive)

row,SMILES,inhibition
1,CC/C(=C\c1ccc(Cl)cc1)c1ccncc1,-7.07% (inactive)
2,O=S(=O)(NC1CCCCC1N1CCC(O)CC1)c1ccc(Cl)cc1 (stereo not given),-6.29% (inactive)
3,COc1ccc(N/N=C2/CCCCC2=O)cc1,-17.4% (inactive)
4,COCc1cc(=O)[nH]c(SC)n1,-5.28% (inactive)
5,COc1ccc(CCNC(=O)COc2cc(C)cc3oc(=O)c(C)c(C)c23)cc1OC,-41.4% (inactive)
6,CC[C@]1(C(=O)OC)[C@H]2C(=O)N(Cc3ccccc3)C(=O)[C@H]2[C@H]2CN=C(SCc3ccc(Cl)cc3)N21,4.46% (inactive)
7,O=C1CC(C(=O)O)NC(=S)N1 (stereo not given),-5.32% (inactive)
8,COc1ccc2[nH]c3c(c2c1)CCN1C(=O)C(CC(=O)NCCc2ccccn2)C[C@H](C(=O)N2CCOCC2)[C@@]31C (stereo not given in full),2.62% (inactive)
9,Cc1cc(C)n(-c2ccc(Cl)c(C(=O)O)n2)n1,39.8% (active)
10,Cc1cc(-c2nc(C)c(-c3nnc(SCC(=O)Nc4ccccc4)n3C)s2)no1,0.1% (inactive)
11,O=P(O)(CP(=O)(c1ccccc1)c1ccccc1)c1ccccc1,4.79% (inactive)
12,COc1ccc2c(c1)CCC/C2=N\OC(=O)c1ccccc1F,0.11% (inactive)
13,COC(=O)N1CN(C(=O)OC)CN(C(=O)OC)C1,-11.4% (inactive)
14,Cc1cc(-c2ccc(S(=O)(=O)N3CCN(c4cccc(C(F)(F)F)c4)CC3)s2)on1,-11.3% (inactive)
15,Cc1c(CCC(=O)N[C@@H](CC(C)C)C(=O)O)c(=O)oc2c(C)c3oc4c(c3cc12)CCCC4,3.6% (inactive)
16,O=C(NCCC1CCCCN1S(=O)(=O)c1ccccc1)C(=O)NCC1CCCO1 (stereo not given),-11.3% (inactive)
17,O=c1[nH]nc(Cc2ccccn2)c2ccccc12,34.8% (inactive)
18,CSc1cccc(NC(=O)C2CCCN2S(=O)(=O)c2ccc3c(c2)CCC(=O)N3)c1 (stereo not given),-6.95% (inactive)
19,N#CC1(C#N)C(C(=O)C23CC4CC(CC(C4)C2)C3)C12CCOCC2 (stereo not given),20.3% (inactive)
20,CC(C)CCNC(=O)CCNS(=O)(=O)c1ccc(Cl)cc1,-7.35% (inactive)
21,CCOc1ncccc1C(=O)N(CC)CC(=O)Nc1ccc(NC(C)=O)cc1,-12.8% (inactive)
22,COc1ccc(S(=O)(=O)N2CCc3ccccc32)cc1C(=O)Nc1cc(S(C)(=O)=O)ccc1Cl,-6.04% (inactive)
23,O=C(O)c1ccc(-n2nc(-c3ccccc3)c3ccccc3c2=O)cc1,0.76% (inactive)

row,SMILES,inhibition
1,CS(=O)(=O)N(CC(=O)Nc1ccc(F)cc1F)c1cccc([N+](=O)[O-])c1,14.4% (inactive)
2,CN(C(=O)CSc1nnc(Nc2ccccc2)s1)C1CCS(=O)(=O)C1 (stereo not given),16.5% (inactive)
3,Cc1ccc(OCCC(=O)Nc2ccc(S(=O)(=O)Nc3nccs3)cc2)cc1,-6.52% (inactive)
4,CCc1ccc(CCC(=O)Nc2ccc(S(N)(=O)=O)cc2)o1,-4.51% (inactive)
5,CCOC(=O)N1CCC(NC(=O)C(NS(=O)(=O)c2ccc3c(c2)CCN3C(=O)CC)C(C)C)CC1 (stereo not given),-32.3% (inactive)
6,CC(C)CCN1CCN(C/C=C/c2ccco2)CC1CCO (stereo not given),-0.83% (inactive)
7,CCc1c(SCCC(=O)O)nc2ccccc2c1C,-56.3% (inactive)
8,CCN(c1ccccc1)S(=O)(=O)c1ccc2[nH]c(=O)[nH]c2c1,4.19% (inactive)
9,CCNc1nc(NCC)nc(N(C)n2cnnc2)n1,13% (inactive)
10,O=C(CCCOc1ccccc1)NNC(=O)c1ccc(Cl)cc1,-22.2% (inactive)
11,Cc1nnc(SCC(=O)N(C(C)C)C(C)C)nc1C,7.98% (inactive)
12,CCCCN(C(=O)c1cccc(N2C(=O)c3ccccc3C2=O)c1)c1c(N)n(CCCC)c(=O)[nH]c1=O,-1.54% (inactive)
13,Cc1noc(C)c1COc1cccc(C(=O)Nc2cccnc2)c1,22.3% (active)
14,O=C(O)c1ccc(NS(=O)(=O)c2cccc3nsnc23)cc1,-11.7% (inactive)
15,C/C=C/C(=O)Nc1ccc(N2CCN(c3ccc(C(F)(F)F)cn3)CC2)nc1,-13% (inactive)
16,Cc1noc(C)c1-c1nc(CSc2ccc(Cl)cc2)no1,-15% (inactive)
17,CC(NC(=O)c1cccc2ccccc12)c1ccc2c(c1)CCCC2 (stereo not given),-1.12% (inactive)
18,CCC1CCCCN1CCCNC(=O)c1cc2c(Cl)nc3ccccc3c2s1 (stereo not given),5.42% (inactive)
19,COC(=O)c1ccc(NC(=S)NN2CCOCC2)cc1,13.4% (inactive)
20,O=C(NCc1ccc(F)cc1)C1CCC(CNc2c(N3CCOCC3)c(=O)c2=O)CC1 (stereo not given),4.62% (inactive)
21,CCCCN(CC)C(=O)c1ccccc1Oc1ccccc1,4.41% (inactive)
22,Cn1cnc(C(F)(F)F)c1-c1ccc([N+](=O)[O-])cc1,8.1% (inactive)
23,CC(C)OC(=O)Cn1nc(C(F)(F)F)c2c1CCCC2,-22% (inactive)

row,SMILES,inhibition
1,CCCCCCCCc1c(O)nc(-n2[nH]c(C)c(CCO)c2=O)[nH]c1=O,23.4% (active)
2,CCCCCc1c(C)nc(N2CCN(Cc3ccc4c(c3)OCO4)CC2)[nH]c1=O,-8.1% (inactive)
3,COCCCNS(=O)(=O)c1cccc(S(=O)(=O)c2cccc(S(=O)(=O)NCCCOC)c2)c1,-5.56% (inactive)
4,CCOc1ccc(CCNC(=O)CN2C(=O)NC3(CCc4ccccc43)C2=O)cc1OCC (stereo not given),16.7% (inactive)
5,Cc1c(C(=O)NCCN2C(=O)S/C(=C\c3cccs3)C2=O)cccc1[N+](=O)[O-],-12.1% (inactive)
6,Cc1c(CNCCc2ccccc2)c(C(=O)O)c(C)n1-c1ccccc1,10.6% (inactive)
7,C=C1CCN([C@@H](Cc2ccccc2)C(=O)N2CCOCC2)S(=O)(=O)c2ccccc21,-14.5% (inactive)
8,C=CCN1C=C(C(=O)c2ccccc2)C(=O)CC1,6.15% (inactive)
9,COC(=O)C1CCCCN1C(=O)c1ccc(OC2CCN(C(C)=O)CC2)c(OC)c1 (stereo not given),-12.2% (inactive)
10,Cc1ccc(S(=O)(=O)C2(S(=O)(=O)c3ccc(C)cc3)CCCC2)cc1,-9.41% (inactive)
11,COc1ccccc1CN(C)C(=O)C1(c2ccc(Cl)cc2)CC1,21.3% (inactive)
12,Cc1cc(C)nc(SC(C)C(=O)N/N=C/c2cccs2)n1 (stereo not given),9.06% (inactive)
13,COc1ccc(-c2nnc(SC(=O)N3c4ccccc4Sc4ccccc43)o2)cc1,-1.76% (inactive)
14,CCSc1nc2sc3c(c2c(=O)n1-c1ccc(C)cc1)CCN(C)C3,-7.48% (inactive)
15,COc1cc(N2CCCC2)c(OC)cc1/C=C(/C#N)c1cccc(Br)c1,0.8% (inactive)
16,Cc1ccc(C(=O)NCC(=O)NC2CC2)cc1,4.21% (inactive)
17,CN(C)c1ccc(/C=C/C(=O)c2ccc(O)cc2)cc1[N+](=O)[O-],5.01% (inactive)
18,CC(C)COc1ccc(C(=O)NNC(=O)CCC(=O)c2cccs2)cc1,8.1% (inactive)
19,c1ccc2c(c1)OC1OC2Oc2ccccc21,2.1% (inactive)
20,Cc1nn(CCCC(=O)NCc2ccccc2Cl)c(=O)c2nccn12,-28.5% (inactive)
21,COc1cc(CCC(=O)Nc2ccncc2Cl)cc(OC)c1OC,6.7% (inactive)
